Hit rate of the full screen: of about 310,000 compounds, about 11,000 (3.5%) were called active. Entries that show only a call come without a potency. Another 8% or so got no clear call; they are omitted. Calls come from the whole dose curve; as a rule, active = well fitted inhibition curve with a large enough effect; inconclusive = small, poorly fitted or top-dose-only effect, or effect the other way; inactive = flat fitted curve, though single readings scatter. For the sample, actives were picked, then their nearest neighbours and some compounds at random.
assay: VP16 counterscreen qHTS for inhibitors of ROR gamma transcriptional activity; conditions: Drosophila S2 Gal4-VP16 UAS-luciferase, luminescence, 20 h; series mostly up to 53.6 µM;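 note: Gal4-VP16 expression switched on by copper sulfate through the metallothionein promoter; nearly all actives have a fitted effect of over 50% in size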
Potency is the fitted concentration of half-maximal effect.

| Structure (SMILES) | Potency | activity, negative = inhibition |
| --- | --- | --- |
| Fc1ccccc1/C=N/n1c(-c2cccnc2)n[nH]c1=S | inactive | – |
| COc1ccc(-c2nn(-c3ccccc3)cc2C(=O)Nc2nc(CC(C)=O)ns2)cc1 | 12.6 µM (active) | – |
| COc1cccc(NC(=O)C(=O)c2cn(CC(=O)N3CCOCC3)c3ccccc23)c1 | inactive | – |
| COc1ccc(COC(=O)c2ccc(Cl)c(S(=O)(=O)N3CCOCC3)c2)cc1F | inactive | – |
| COc1ccc(C(O)(C2CCCCC2)C(CN2CCCC2)c2ccccc2)cc1 (configuration not stated) | inactive | – |
| O=C(c1ccc(S(=O)(=O)N2CCCC2)cc1)N1CCN(c2ccccc2F)CC1 | inactive | – |
| CCN(CC)c1ccc(C(=O)NNC(=O)CCc2nc3ccccc3c(=O)[nH]2)cc1 | inactive | – |
| C/C(=N\NC(=S)NCc1ccccc1)c1ccc(Cl)cc1 | 0.794 µM (active) | – |
| Cc1ccc(C)c(N2CCN(C(=O)CCCCn3c(=O)[nH]c4ccccc4c3=O)CC2)c1 | inactive | – |
| Cc1ccccc1NCC(=O)N/N=C\c1ccc([N+](=O)[O-])s1 | inactive | – |
| CCc1ccc(C(=O)NN=C2CCCCCC2)s1 | inactive | – |
| CCC1CCCCN1C(=O)CSc1nc2c(c(=O)n1C)SC(C)C2 (configuration not stated) | inactive | – |
| CCOc1c(OC)cccc1C(=O)NCC1(c2ccccc2)CCCC1 | inactive | – |
| O=C(NNc1cc(Cl)ccc1Cl)c1cccnc1Cl | inactive | – |
| COc1ccc(C2/C=C\CN(Cc3ccco3)C(C)C(=O)N2Cc2ccc(F)cc2)cc1 (configuration not stated) | inactive | – |
| COCCCNS(=O)(=O)c1cccc(S(=O)(=O)c2cccc(S(=O)(=O)NCCCOC)c2)c1 | inactive | – |
| CC(=O)NCCc1nc2cc(NC(=O)c3ccccc3)ccc2n1C | inactive | – |
| O=C(N/N=C/c1ccccn1)c1cccc(NC(=O)c2ccc(Cl)cc2)c1 | inactive | – |
| CSCCC(NC(=O)c1cc([N+](=O)[O-])cc([N+](=O)[O-])c1)c1nc2ccccc2[nH]1 (configuration not stated) | 25.1 µM (active) | – |
| Cc1ccc(S(=O)(=O)NC2CCCCCC2)cc1C(N)=O | inactive | – |
| COc1ccc(C(=O)NC(=S)Nc2ccc(N3CCCC3)cc2)cc1OC | 0.891 µM (active) | – |
| COc1cccc(NC(=O)[C@H](Cc2c[nH]c3ccccc23)NC(=O)[C@@H]2Cc3ccccc3CN2)c1 | inactive | – |

| Structure (SMILES) | Potency | activity, negative = inhibition |
| --- | --- | --- |
| CC(=O)c1cccc(OCc2cc(C(=O)NC(C)Cc3cccnc3)no2)c1 (configuration not stated) | inactive | – |
| CN(C)S(=O)(=O)c1cccc(C(=O)OCC(=O)N2CCCC2=O)c1 | inactive | – |
| COc1ccc(/C=N/NC(=O)c2cccc(C(F)(F)F)c2)cc1 | – | 6.66% [at 10 µM] (inactive) |
| C=CS(=O)c1sc(Cl)c(N2CCOCC2)c1[N+](=O)[O-] (configuration not stated) | 3.98 µM (active) | – |
| O=C(O)c1cccc(NC(=S)N/N=C/c2c[nH]c3ccccc23)c1 | inactive | – |
| COc1ccc(C2NC(=O)c3ccccc3N2)cc1 (configuration not stated) | inactive | – |
| CCC1(C)Cc2c(sc3nc(SC)[nH]c(=O)c23)CO1 (configuration not stated) | inactive | – |
| CCOC(=O)c1ccccc1NC(=O)CSc1nc2ccccc2c(=O)[nH]1 | inactive | – |
| CCCC(C)NC(=O)C1CCN(C(=O)C2CC(=O)N(c3ccc(C)cc3)C2)CC1 (configuration not stated) | inactive | – |
| CCN(CC)c1ccc(/C=N/NC(=O)c2cnccn2)c(O)c1 | 5.62 µM (active) | – |
| COC(=O)CNC(=O)c1cc(-c2ccncc2)nc2ccccc12 | inactive | – |
| COc1ccc(NC(=S)NCCN2CCC(C)CC2)cc1 | inactive | – |
| COc1cccc(-c2noc(C3CCCN(C(=O)c4ccc(F)cc4)C3)n2)c1 (configuration not stated) | inactive | – |
| CC(C)CCN(C(=O)c1csnn1)C(C(=O)NC1CCCC1)c1ccccc1 (configuration not stated) | inactive | – |
| O=C1CCC(C(=O)N2CCN(c3ccccc3Cl)CC2)CN1CC1CCCCC1 (configuration not stated) | inactive | – |
| COc1ccc(C(=O)NC(=S)NNC(=O)CCc2ccccc2)cc1 | 15.8 µM (active) | – |
| CC(C)C[C@H]1CN=C(Nc2ccccc2)N1CC1CCCCC1 | inactive | – |
| COc1cc2c(cc1OC)C(C)N(S(=O)(=O)c1cnc(Cl)c(Cl)c1)CC2 (configuration not stated) | inactive | – |
| O=C(/C=C/c1ccc(Cl)cc1)NCCCn1ccnc1 | inactive | – |
| CCn1c2ccc(F)cc2c2nnc(SCCN3CCOCC3)nc21 | inactive | – |
| c1ccc(-c2cn3c(n2)CCc2ccc4cccnc4c2-3)cc1 | 7.94 µM (active) | – |
| O=S(=O)(NCc1ccco1)c1cnc(Cl)c(Cl)c1 | inactive | – |

| Structure (SMILES) | Potency | activity, negative = inhibition |
| --- | --- | --- |
| CCc1ccc(NC(=O)N2CCN(c3ccccc3)CC2)cc1 | inactive | – |
| COC(=O)c1ccc(COC(=O)c2cnc(Cl)c(Cl)c2)cc1 | inactive | – |
| Cc1nnc(N/N=C/c2cccs2)[nH]c1=O | inactive | – |
| COc1ccccc1-n1c(SCC(=O)Nc2cccc(C(=O)O)c2)nnc1-c1ccccc1O | inactive | – |
| CC(C)(C)CC(C)(C)NCC(O)COCCOc1ccc(Br)cc1 (configuration not stated) | 11.2 µM (active) | – |
| COc1cccc(CC(=O)Nc2nc(-c3ccc(OC)c(OC)c3)cs2)c1 | inactive | – |
| CC1CC(C)CN(CCOc2cccc3ccccc23)C1 (configuration not stated) | inactive | – |
| CS(=O)(=O)N1CCc2cc(C(=O)Nc3ccccc3Br)ccc21 | inactive | – |
| CC(C)(C)c1cc[n+](-c2[nH]c(=O)sc2/C=N/N=C(\[O-])c2ccccc2)cc1 | inactive | – |
| CC(C)c1nc2cc(C(=O)NC(C)c3cnn(C)c3)ccc2o1 (configuration not stated) | inactive | – |
| O=C(Nc1ccc(Cl)cn1)Nc1cccs1 | 14.1 µM (active) | – |
| S=c1[nH]nc(COc2ccccc2)n1-c1ccccc1 | 10 µM (active) | – |
| Cn1c(NC(=O)c2ccccc2)nc2ccccc21 | 1.26 µM (active) | – |
| CCc1ccc(N2CC(C(=O)N3CCCCCC3)CC2=O)cc1 (configuration not stated) | inactive | – |
| COc1ccc(C/C(N)=N/OC(=O)c2ccco2)cc1OC | inactive | – |
| COc1ccccc1CNC(=O)C1CCN(S(=O)(=O)c2ccc3c(c2)CC(C)N3C(=O)C2CC2)CC1 (configuration not stated) | inactive | – |
| O=C1N=C(N2CCCC2)S/C1=C\c1cccc(Br)c1 | inactive | – |
| O=C(O)c1ccc(/C=N/Nc2nc(N3CCCCC3)nc(N3CCCCC3)n2)cc1 | inactive | – |
| O=C(Nc1ccc(O)cc1)c1ccc(NC(=O)c2ccco2)cc1 | inactive | – |
| COc1ccc(-n2c(=O)[nH]c3cc(C(=O)NCCc4ccc(OC)c(OC)c4)ccc3c2=O)c(OC)c1 | inactive | – |
| Cc1cc(NC(=O)COc2ccc(Cl)cc2Cl)n(CCC#N)n1 | inactive | – |
| CCCCc1cc(=O)oc2c(C)c(OCC(=O)N3CCC(C(N)=O)CC3)ccc12 | inactive | – |

| Structure (SMILES) | Potency | activity, negative = inhibition |
| --- | --- | --- |
| Cn1cc(/C=C/c2nc3ccccc3c(=O)n2-c2cccc([N+](=O)[O-])c2)c2ccccc21 | inactive | – |
| Cc1csc(NC(=O)CSc2nnc(-c3cccnc3)o2)n1 | inactive | – |
| S=C(NNC(=S)NC1CC2C=CC1C2)NC1CC2C=CC1C2 (configuration not stated) | inactive | – |
| CCc1ccc(/C=N/NC(=O)c2nnn(-c3nonc3N)c2CN2CCc3ccccc32)cc1 | inactive | – |
| CCC(=O)NCCc1nc2ccccc2n1CC | inactive | – |
| O=C(NCCCO)c1cc2c([nH]c3ccccc32)c(-c2ccc(F)cc2)n1 | inactive | – |
| O=C(O)CN1c2cccc3cccc(c23)S1(=O)=O | inactive | – |
| O=C(c1ccco1)N1CCN(Cc2cccc(C(F)(F)F)c2)CC1 | inactive | – |
| Cc1cc(S(=O)(=O)NCc2ccccn2)c(Cl)cc1Cl | 5.62 µM (active) | – |
| O=C(Nc1cccc(-c2cscn2)c1)C1CCN(Cc2ccsc2)CC1 | inactive | – |
| CCN(C(=O)CN1C(=O)/C(=C/c2ccc(F)cc2)SC1=S)C1CCS(=O)(=O)C1 (configuration not stated) | inactive | – |
| CCCCC(C(=O)NC(C)(C)C)N(Cc1ccccc1)C(=O)c1snc(C(N)=O)c1N (configuration not stated) | inactive | – |
| CC(CC(=O)N1CCN(c2ccccc2)CC1)c1ccccc1 (configuration not stated) | inactive | – |
| COc1cc2ccccc2cc1C(=O)Nc1ccc(NC(=O)c2cccs2)cc1 | inactive | – |
| CCOc1ccccc1NS(=O)(=O)c1c[nH]c(C(=O)OC)c1 | inactive | – |
| C=C1C(=CC=C2CCC[C@@]3(C)[C@@H]2CC[C@H]3[C@H](C)CCCC(C)C)C[C@@H](O)C[C@@H]1O | inactive | – |
| COc1ccccc1OCc1ccc(C(=O)NC(C)c2ccccc2)o1 (configuration not stated) | inactive | – |
| COc1cc(NS(=O)(=O)c2ccc(NC(C)=O)cc2)cc(OC)c1 | 20 µM (active) | – |
| Cc1cc(C)cc(NC(=S)NCCc2c[nH]c3ccccc23)c1 | 12.6 µM (active) | – |
| COc1ccc(-c2cn3cccnc3n2)cc1 | inactive | – |
| Cc1cc(/C=N/NC(=O)c2cccnc2)c(C)n1CC(C)C | inactive | – |
| Cc1ccc(-c2csc(NC3OC(=O)c4ccccc43)n2)cc1 (configuration not stated) | inactive | – |

| Structure (SMILES) | Potency | activity, negative = inhibition |
| --- | --- | --- |
| CCOc1ccc(N(CC(=O)Nc2ccccc2F)S(=O)(=O)c2c(C)[nH]c(=O)[nH]c2=O)cc1 | inactive | – |
| CCOc1ccc(C(=O)NC(=S)Nc2ccc(N3CCOCC3)c(Cl)c2)cc1[N+](=O)[O-] | 3.98 µM (active) | – |
| Cn1c(SCC(=O)N2CCCC2)nnc1-c1ccc2c(c1)OCO2 | inactive | – |
| Cc1oc(-c2ccccc2F)nc1CS(=O)CC(=O)NCCN1CCCCC1C (configuration not stated) | inactive | – |
| Cc1cc(SCc2c(F)cccc2Cl)nc(=O)[nH]1 | inactive | – |
| O=C(N/N=C/c1c[nH]c2ccccc12)c1cc2ccccc2o1 | inactive | – |
| OC(COc1ccc2ccccc2c1)CN1CCOCC1 (configuration not stated) | inactive | – |
| CN(c1ccccc1)S(=O)(=O)c1ccc(NC(=O)COc2ccccc2)cc1 | inactive | – |
| CCOc1cc(/C=C/c2nc3ccccc3c(=O)[nH]2)cc(Br)c1OC | inactive | – |
| Cc1ccc(OCc2cc(C(=O)N(C)CCc3ccccc3)no2)cc1C | inactive | – |
| Cc1cc(/C=N/NC(N)=O)c(C)n1C1CCCCC1 | inactive | – |
| COc1ccc(/C=N/NC(=O)c2ccc3c(c2)OCCO3)c(OC)c1 | inactive | – |
| C(=N\Nc1ccc2ccccc2n1)/c1ccc2c(c1)OCO2 | 14.1 µM (active) | – |
| Cc1c(C)c2ccc(OCC(=O)N3CCN(c4cccc(Cl)c4)CC3)cc2oc1=O | inactive | – |
| O=C(N/N=C/c1ccc([N+](=O)[O-])cc1)c1c[nH]c2ccccc12 | inactive | – |
| Cc1cc(Cl)c2oc(C(=O)NC(C)c3ccncn3)c(C)c2c1 (configuration not stated) | inactive | – |
| Cc1ccc(NC(=S)NC2CCCC2)cc1 | 11.2 µM (active) | – |
| COc1cc2[nH]c(=S)n(Cc3ccc(C)o3)c(=O)c2cc1OC | 10 µM (active) | – |
| CC1CCC(NS(=O)(=O)c2ccc3c(c2)CC(=O)N3)CC1 (configuration not stated) | inactive | – |

Source: PubChem BioAssay AID2546 (National Center for Advancing Translational Sciences (NCATS), 2010)
